Only some compounds are listed: those with a hit (about 3.2% of all), similar ones and a draw of the others.
CDK5 inh: inhibitors of human CDK5/p35 kinase | Q00535+Q15078 | Recombinant CDK5/p35, ADP-Glo luminescence, 60 min | inhibition, % at 10 µM | 330,000 compounds, 0.01% hits | AID 488839;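 active = highest replicate inhibition of at least 50% and at least 75% of replicates reaching 50%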;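 note: plate controls were DMSO neutral control for no effect and GW8510 at 10 µM for full effect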
esBAF inh: blocks esBAF chromatin remodeling in mouse ES cells; Bmi1-luciferase knock-in reporter, 24 h; 100% = twice the neutral-well signal; reporter increase, % at 12.5 µM; 350,000 compounds, 2% hits; AID 602393; in the data active = activation above about 40%;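 note: 0% = median of the plate's neutral control wells and 100% = double that signal; a rise in the Bmi1 reporter signal indicates esBAF inhibition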
Rtt109 HAT inh: inhibitors of Candida albicans Rtt109/Vps75 histone acetyltransferase; Q5AAJ8; purified Rtt109/Vps75, ThioGlo CoA-SH fluorescence, 4 h; inhibition, % at 34.9 µM; 330,000 compounds, 0.16% hits;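 active = inhibition of at least 50% in every replicate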
DYRK1A inh: Dyrk1A (rat) kinase inhibition | 310,000 compounds, 0.43% hits | inhibition, % at 12.5 µM | Q63470 | ADP-Glo luminescence, NFATc1 peptide; in the data active = inhibition above about 50%;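 note: plate controls were vehicle with enzyme for no effect and no enzyme for full effect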
dFosB act: activators of mouse delta FosB homodimer; P13346; purified delta FosB, TAMRA-CDK5 oligo fluorescence polarization; percent of positive-control signal above neutral wells; activation, % at 25 µM; 340,000 compounds, 0.99% hits;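 active = mean activation above about 17%, with every replicate also reaching it, limit read from the data, passing the limit was not always enough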
Target sequence (P13346 whole entry, looked up): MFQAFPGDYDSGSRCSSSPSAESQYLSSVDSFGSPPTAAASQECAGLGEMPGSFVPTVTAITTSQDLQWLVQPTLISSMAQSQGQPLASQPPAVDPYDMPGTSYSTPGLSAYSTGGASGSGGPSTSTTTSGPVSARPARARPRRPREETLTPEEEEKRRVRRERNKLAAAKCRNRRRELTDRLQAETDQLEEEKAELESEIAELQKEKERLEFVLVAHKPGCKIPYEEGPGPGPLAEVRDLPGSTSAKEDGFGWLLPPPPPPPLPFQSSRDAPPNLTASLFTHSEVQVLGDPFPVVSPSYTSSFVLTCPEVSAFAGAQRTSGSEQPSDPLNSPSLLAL
SMARCA2 activ: SMARCA2 function activation, primary screen. MG213 cells, MMTV-luciferase reporter, dexamethasone, overnight. activation, % at 9.1 µM. 370,000 compounds, 1% hits. AID 652017; in the data active = activation above about 7.8%;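 note: 0% = vehicle wells and 100% = reference activator wells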
Starred values were filed as active, the others as inactive; x = not tested or not shown; ! = a repeat was not active.

SMILES	CDK5 inh	esBAF inh	Rtt109 HAT inh	DYRK1A inh	dFosB act	SMARCA2 activ
N#CCC(=O)Nc1ccc(C(=O)OCC(=O)c2c[nH]c3ccccc23)cc1	1.2	24.1	1.9	-0.8	-0.7	7.9*
Cc1cc(O)c(C(C[N+](=O)[O-])c2ccc(Cl)cc2Cl)c(=O)o1 (centres undefined)	-2.2	9.3	55.8*	13.4	-6.2	x
c1ccc2c(Nc3nnc(-c4ccncc4)s3)cccc2c1	-0.4	55.0*	4.2	-99.3	-7.8	1.2
COc1cc(NC(=O)c2ccc([N+](=O)[O-])o2)ccc1NC(=O)c1ccco1	-0.6	19.6	-14.5	-7.1	-17.8	-2.0
O=C(O)c1ccccc1NS(=O)(=O)c1cccc(-n2sc3ccccc3c2=O)c1	0.6	-8.2	152.7*	4.8	-6.8	-2.2
CCN(C(=O)c1ccco1)c1nc(-c2ccc(OC)cc2)cs1	0.4	81.2*	10.6	-1.6	4.1	2.4
C[C@@H]1CCCCO[C@H](CN(C)C(=O)Nc2cccc3ccccc23)[C@H](C)CN([C@@H](C)CO)C(=O)c2cc(NC(=O)Nc3ccc(F)cc3)ccc2O1	x	5.2	x	x	x	x
Cn1c(=NC(=O)COc2ccccc2)sc2cccc(F)c21	-1.1	57.3*	-2.6	1.0	-4.5	3.3
Cc1cc(C)c2c(N)c(C(=O)Nc3nccs3)sc2n1	-0.6	-76.3	-0.7	-5.9	-8.4	3.5
COc1ccccc1-c1ccc2c(c1)O[C@@H](CN(C)C(=O)c1cccnc1)[C@H](C)CN([C@H](C)CO)S2(=O)=O	x	-8.0	x	x	x	x
CCOC(=O)CC1COCCN1C(=O)c1ccc2oc(Cc3ccccc3)nc2c1 (centres undefined)	0.6	51.8*	-4.6	-10.2	3.0	5.1
C[C@@H]1CN([C@H](C)CO)C(=O)c2cccc(NC(=O)Nc3ccc(F)cc3)c2O[C@H]1CN(C)Cc1ccc(C(=O)O)cc1	x	1.7	x	x	x	x
CC(C)(C)C(=O)/C=C(N)/C=C/c1ccccc1	-0.5	56.6*	24.9	0.0	-9.0	4.0
COCC1CCN(C(=O)c2ccc3oc(CCCc4ccccc4)nc3c2)C1 (centres undefined)	0.5	46.0*	7.8	-0.1	-7.5	1.4
COC(=O)C[C@@H]1CC[C@H]2[C@@H](COC[C@@H](O)CN2CCC(F)(F)F)O1	x	-3.7	x	x	x	x
COc1ccc(NC(=O)Nc2ccc3c(c2)C(=O)N([C@@H](C)CO)C[C@@H](C)[C@@H](CN(C)C(=O)NC2CCCCC2)O3)cc1	x	2.9	x	x	x	x
O=C(Nc1nc2ccccc2[nH]1)c1cccc(Br)c1	-0.4	51.2*	4.9	-2.9	12.6	5.0
Cc1ccc(NC(=O)NCC2CCN(Cc3cccc(Cl)c3)CC2)cc1Cl	0.0	-8.5	13.5	1.9	20.1*	-3.5
Cc1ccc(-n2ncc(N(C)C)c(Cl)c2=O)cc1	0.0	x	-5.5	10.5	-2.1	1.5
Cc1ccc(S(=O)(=O)N[C@@H]2CC[C@@H](CC(=O)NCCc3ccncc3)O[C@H]2CO)cc1	x	-4.1	x	x	x	x
N#Cc1c(NC(=O)c2ccc(Cn3cc(Br)cn3)o2)sc2c1CCCCC2	1.2	44.3*	-19.7	-5.3	-2.2	2.4
Nc1c(C(=O)Nc2ccc3c(c2)OCCO3)nnn1CCc1ccccc1	1.8	66.5*	1.5	1.6	-7.5	0.5
CN(CCNC(=O)c1c[nH]c2c1ccc1ccccc12)CCNC(=O)c1c[nH]c2c1ccc1ccccc12	-1.3	x	3.1	x	43.6*	4.4
C=CCn1cccc(C(=O)Nc2ccc(OC)c(Cl)c2)c1=O	-0.1	56.2*	2.1	-2.2	2.2	x
C[C@H](CO)N1C[C@H](C)[C@@H](CN(C)C(=O)c2ccccc2F)Oc2ncc(C#Cc3ccccc3)cc2C1=O	x	-4.2	x	x	x	x
SMILES	CDK5 inh	esBAF inh	Rtt109 HAT inh	DYRK1A inh	dFosB act	SMARCA2 activ
Cc1ccc(NCC(=O)N/N=C/c2cc3ccccc3nc2Cl)cc1	0.2	61.1*	-9.2	4.5	-10.2	7.0
COCC(=O)N(C)C[C@@H]1Oc2cc(C3=CCCC3)ccc2S(=O)(=O)N([C@H](C)CO)C[C@@H]1C	x	-3.9	x	x	x	x
Cc1ccc2c(c1)c1nc3ccccc3nc1n2CCN1CCOCC1	1.2	60.1*	7.2	x	-46.4	-0.9
CCCNC(=O)N1C[C@H]2[C@@H](c3ccccc31)[C@@H](CO)N2C(=O)c1ccncc1	x	-5.7	x	x	x	x
O=C(Nc1cccc([N+](=O)[O-])c1)NC1CCCCCCC1	0.4	77.6*	5.9	9.5	-5.2	-0.9
O=C(c1cccc(-c2nnc(-c3ccccc3)o2)c1)N1CCCCC1	-1.4	72.4*	-3.5	-3.0	-14.3	4.1
COc1ccc(-c2cc(C(=O)Nc3cc(OC)c(OC)c(OC)c3)[nH]n2)c(C)c1	x	3.5	x	x	x	-0.7
COc1ccc(NC(=O)C/C(C)=N/NC(=O)C(=O)NC(C)C)c(OC)c1	2.0	x	0.3	-6.2	-7.9	7.9*
CCC(=O)N(CC)c1nc(-c2ccc(OC)cc2)cs1	0.8	71.6*	-3.0	4.9	-6.6	-0.4
Cc1ccc(C(=O)/C=C/c2cn(CN3CCN(C)CC3)c3ccccc23)cc1	-2.9	55.1*	-12.6	8.4	-18.8	4.7
CCOc1ccc(NCc2cc3cc(OC)ccc3[nH]c2=O)cc1	-1.1	x	-0.6	12.9	-3.8	-2.9
CCCCNc1c(-c2cc3ccccc3o2)nc2nc(C)cc(C)n12	x	x	x	x	x	0.0
CC=Cc1ccc2n(c1=O)C[C@@H]1[C@@H](CO)[C@H](C(=O)NCC3CC3)[C@H]2N1S(=O)(=O)c1cn(C)cn1 (mixture of isomers)	x	-0.8	x	x	x	x
COc1ccc(C(=O)NCC2CCCO2)cc1 (centres undefined)	1.6	x	-2.8	1.4	2.3	2.4
CCCOC1CCCN(C(=O)c2cc(COc3c(F)cccc3F)on2)C1 (centres undefined)	-0.1	88.8*	-5.8	16.9	-5.1	5.0
C[C@H]1CN([C@@H](C)CO)C(=O)c2cccc(NC(=O)c3ccncc3)c2O[C@H]1CN(C)Cc1ccccc1	x	-7.5	x	x	x	x
C[C@H](CO)N1C[C@H](C)[C@@H](CN(C)S(=O)(=O)c2ccccc2)Oc2ccc(NC(=O)c3ccncc3)cc2CC1=O	x	-0.5	x	x	x	x
COCc1cc(C)nc2sc(C(=O)Nc3cccc(OC)c3)c(N)c12	0.8	67.2*	-3.5	-2.0	-2.8	6.3
CC1Cc2ccccc2N1C(=O)c1ccc(Br)o1 (centres undefined)	0.0	91.5*	-2.9	-4.3	-1.3	4.1
O=C(CCC1CCCCC1)Nc1ccccc1O	-0.9	41.6*	-0.7	x	1.3	1.6
CCCC1c2ccc(C)n2CCN1C(=O)Nc1ccccc1Cl (centres undefined)	0.8	63.2*	-21.3	-2.3	-5.3	3.7
CCCCc1nc2cc(C(=O)N3CCCCC3CC(=O)OCC)ccc2o1 (centres undefined)	1.5	55.6*	1.4	7.3	-0.3	1.8
COCCNc1oc(-c2ccccc2Cl)nc1C#N	-0.9	54.6*	-31.9	33.1	4.6	0.2
COc1cc(OC)c(C(=O)C=Cc2ccc(OC)c(OC)c2)c(OC)c1	0.2	-1.2	4.4	x	-4.3	-2.0
CCN1CCN(c2cc(C)c3cc(NC(=O)c4ccc5c(c4)OCO5)ccc3n2)CC1	-2.2	4.9	-5.4	7.9	1.8	3.5

Source: PubChem BioAssay (several laboratories)
